# Screening data (PubChem BioAssay)
# RecA splice inh – Mtb RecA intein splicing inhibitors, primary screen, biochemical, fluorescence, HTS; cell-free RecA intein splicing; inhibition, % (no concentration beside the values); 290,000 tested, 0.75% active; AID 2221, 2009; in the data active = inhibition above about 30%; inconclusive = no clear call, values can overlap the other calls;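 note: 0% = vehicle wells and 100% = reference inhibitor control wells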
# CCHFV vOTU inh – CCHFV vOTU protease inhibitors, primary screen, biochemical, Pep-AMC substrate, fluorescence; inhibition, % at 11.5 µM; AID 651958, 2012; 370,000 tested, 0.55% active; in the data active = inhibition above about 30%; note: 0% = vehicle wells with enzyme and 100% = no enzyme wells
# Mtb betalactam – beta-lactam sensitization of Mtb H37Rv, H37Rv. M. tuberculosis H37Rv growth with meropenem, percent inhibition. inhibition, % at 25 µM. AID 434955, 2010. 330,000 tested, 0.27% active; call rule not given here;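 note: growth measured after seven days incubation then overnight dye step; 0% = bacteria only wells and 100% = bacteria with antibiotic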
# FBA Mtb inh – Mtb FBA enzyme inhibitors, primary screen, biochemical, fluorescence, strain H37Rv; Fructose-bisphosphate aldolase (Mycobacterium tuberculosis (strain ATCC 25618 / H37Rv)), …; purified M. tuberculosis FBA, fluorescence read-out; inhibition, % at 1 µM; 360,000 tested, 2.3% active; AID 588726, 2011;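 note: 0% = vehicle and 100% = reference inhibitor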
# Target sequence (P9WQA3 whole entry, looked up): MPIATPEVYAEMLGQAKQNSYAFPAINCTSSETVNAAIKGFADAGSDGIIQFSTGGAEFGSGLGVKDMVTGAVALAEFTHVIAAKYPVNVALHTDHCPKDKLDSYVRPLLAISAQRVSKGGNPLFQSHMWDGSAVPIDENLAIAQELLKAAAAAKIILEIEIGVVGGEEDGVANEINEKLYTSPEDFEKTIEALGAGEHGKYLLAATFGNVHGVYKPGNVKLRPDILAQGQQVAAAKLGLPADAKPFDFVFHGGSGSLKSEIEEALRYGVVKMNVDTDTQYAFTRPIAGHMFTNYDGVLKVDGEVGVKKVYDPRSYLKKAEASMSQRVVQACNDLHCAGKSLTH
# GDH-TPI counter-1 – GDH-TPI coupling enzyme inhibitors, primary screen, artefact control for M. tuberculosis FBA inhibitor project, biochemical, absorbance, full deck; GDH-TPI coupled enzyme counterscreen, NADH absorbance; 360,000 tested, 1.2% active; AID 588335, 2011; inhibition, % at 4.8 µM; in the data active = inhibition above about 30%;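 note: 0% = DMSO wells and 100% = wells lacking the enzyme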
# Mtb FBA inh conf – M. tuberculosis aldolase blockers, biochemical, fluorescence, strain H37Rv, confirmation; shares compounds with FBA Mtb inh; purified M. tuberculosis FBA, fluorescence read-out; inhibition, % at 1 µM; 5,600 tested, 78% active; AID 651616, 2012;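 note: 0% = vehicle wells and 100% = reference inhibitor wells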
# GDH-TPI counter-2 – GDH-TPI coupling enzyme inhibitors, artefact control for M. tuberculosis FBA inhibitor project, biochemical, fluorescence, high throughput | GDH-TPI coupled enzyme counterscreen | shares compounds with FBA Mtb inh | inhibition, % at 1 µM | AID 652141, 2013 | 5,600 tested, 81% active; in the data active = inhibition above about 10%
# Active calls of the source: *; i = inactive; u = inconclusive; x = no result shown; + = active, no number. Only some compounds are listed: those with a hit (about 4.2% of all), similar ones and a draw of the others. Cut-off read from the data, not from the text of the source, unless noted: active = inhibition above about 27%; inactive = the rest.
SMILES,RecA splice inh,CCHFV vOTU inh,Mtb betalactam,FBA Mtb inh,GDH-TPI counter-1,Mtb FBA inh conf,GDH-TPI counter-2
O=C1C(NC(=O)C(F)(F)Br)CCCCN1Cc1cccc(C(F)(F)F)c1 (stereo not given),x,2,x,x,x,x,x
N#C/C(=C\c1ccc(O)cc1)C(=O)NCc1ccccc1,2,18,-6,0,22,x,x
Oc1ccc(C[C@@H](CN2CCC[C@@H]2CN2C(=S)NC[C@@H]2Cc2ccccc2)N2C[C@H](Cc3ccccc3)N(CCc3ccccc3)C2=S)cc1,x,10,x,-4,x,x,x
CCc1ccc(-c2cc(C(=O)NN3CCOCC3)c3ccccc3n2)s1,-8,-156,-9,89*,9,44*,35*
CCCOc1ccc(S(=O)(=O)N2CCOCC2)cc1[N+](=O)[O-],2,16,2,34*,-2,72*,63*
CCOC(=O)c1sc(C)c2c1NC(C)(c1cccs1)NC2=O (stereo not given),9,-22,6,35*,10,147*,109*
Cc1ccc(NC(=O)Cn2nc(C)c([N+](=O)[O-])c2C)cc1C,-1,-5,11,36*,-2,-5,-6
Cc1cccn2c(=O)c(/C=C(\C#N)C(=O)NC3CCS(=O)(=O)C3)c(Oc3ccccc3Cl)nc12 (stereo not given),x,-15,4,18,7,x,x
CN(C)C=Nc1ccc2nc3c(cc2c1)[nH]c1ccccc13,-31,-191,u,51*,18,172*,144*
C=CCn1c(NC(=O)c2ccc(C)cc2)nc2ccccc21,-1,-7,85,13,21,x,x
CN1C(=O)c2cc(NC(=O)Nc3ccccc3)ccc2OC[C@H]2O[C@@H](CC(=O)N[C@H]3CCN(Cc4ccccc4)C3)CC[C@@H]21,x,-2,x,x,x,x,x
CCc1cc(=O)oc2cc(C)cc(OCC(=O)NC(Cc3ccc(Cl)cc3)C(=O)O)c12 (stereo not given),-4,-23,0,61*,2,44*,43*
COC(=O)c1ccc(C2Nc3ccccc3NC3=C2C(=O)CC(C)(C)C3)cc1 (stereo not given),-2,-4,-11,-3,19,x,x
N#CC(c1nc2ccccc2nc1N1CCCC1)S(=O)(=O)c1ccccc1 (stereo not given),-6,-110,-22,106*,15,+,182*
Nc1nc(=S)c2ncn([C@@H]3O[C@H](CO)[C@@H](O)[C@H]3O)c2[nH]1,x,11,2,-3,27,x,x
O=C(NCCN1C(=O)S/C(=C\c2ccc(Cl)cc2)C1=O)c1ccc(F)c(S(=O)(=O)N2CCOCC2)c1,2,-19,2,-1,4,x,x
CCCCCCN1C[C@H](n2cc(COC(=O)c3ccccc3)nn2)[C@@H](O)C[C@@H]1c1ccccc1,x,17,x,-1,-12,x,x
COc1ccc(CN2C/C(=C/C3=CCCCC3)N(C(=O)OCc3ccccc3)C2=N)c(OC)c1,x,18,x,x,x,x,x
COC(=O)[C@H](C(C)C)N(CCCc1cn(CC2CCCCC2)nn1)S(=O)(=O)c1ccc(F)cc1Br,x,12,x,x,x,x,x
O=C(Nc1ccccc1F)C1CCCN(S(=O)(=O)c2ccc(-n3cnnn3)cc2)C1 (stereo not given),-5,5,1,85*,-3,119*,87*
Nc1c(S(=O)(=O)c2ccccc2)c2nc3ccccc3nc2n1CCN1CCOCC1,-14,-21,-10,47*,15,70*,55*
O=C(COC(=O)c1ccccc1NCCO)NCc1cccs1,-1,-81,-5,66*,3,20,24*
Nc1nc2ccc(O)cc2s1,-2,7,-5,5,2,x,x
COc1ccc2oc(=Nc3cc(F)ccc3F)c(C(N)=O)cc2c1,1,5,6,21,5,x,x
CCCCOCCCNC(=O)C[C@H]1C[C@@]2(C(=O)OC)C(=C[C@H](C3CCCC3)O[C@@H]2C)N(Cc2ccco2)C1=O,x,13,x,x,x,x,x
CCNC(=O)C[C@H]1CC[C@H]2[C@@H](COc3ccc(NC(=O)Nc4ccccc4)cc3C(=O)N2C)O1,x,0,x,x,x,x,x
CCOC(=O)N1CCC(NC(=O)CCN2C(=O)C3C4C=CC(C4)C3C2=O)CC1 (stereo not given),x,5,-8,84*,-5,+,+
C=CCC(=O)N1CCCC(CCC(=O)NCc2ccccc2F)C1 (stereo not given),-2,-9,6,33*,-3,46*,47*
CCCC[C@H]1C2CC(OC(=O)Nc3ccc(C(F)(F)F)cc3)C(C2)[C@H]2CCCCN21 (stereo not given in full),x,1,x,x,x,x,x
